Data published in PubChem BioAssay AID1159580 (chemical genetic matrix, 2015).
Where “and” joins values, the source holds several entries; their conditions need not be identical. Identical values can stand only once. Screen size: about 5,500 compounds; about 2,000 (36%) were called active. Another 18% or so got no clear call; they are omitted. Cut-off read from the data, not from the text of the source: active = normalized growth mostly below about 0.91 (no sharp cut-off); inconclusive = no clear call, values can overlap the other calls; inactive = mostly above about 0.92. The list shows a part of the results.

Experiment: chemical genetic growth profiling, strain panel (AID 1159580);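 note: tested at 20 µM; growth read once vehicle control cultures reached saturation at 30 °C; 1 = growth at the plate median or of vehicle wells; lower values mean less growth of the strain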
Details: S. cerevisiae deletion strains, growth OD

Measured: normalized growth

CC(=O)O[C@H]1C[C@@H](O)C(C)(C)C2C[C@@H](OC(C)=O)[C@]3(C)C(CC[C@@]4(C)[C@H](c5ccoc5)OC(=O)C5OC543)[C@]21C (stereo partly specified)
inactive: locus YAL013W, strain DEP1, stronger effect = lower value 0.994 | locus YAL021C, strain ccr4, stronger effect = lower value 1.02 | locus YAL026C, strain drs2, stronger effect = lower value 1.01 | locus YAL030W, strain snc1, stronger effect = lower value 1 | locus YBL061C, strain skt5, stronger effect = lower value 1 | locus YBR009C, strain hhf1, stronger effect = lower value 0.997 | locus YBR021W, strain FUR4, stronger effect = lower value 1.03 | locus YBR023C, strain chs3, stronger effect = lower value 1.01 | locus YBR171W, strain sec66, stronger effect = lower value 1.01 | locus YBR229C, strain ROT2, stronger effect = lower value 0.948 | locus YBR231C, strain swc5, stronger effect = lower value 0.998 | locus YBR279W, strain paf1, stronger effect = lower value 0.999 | locus YCL011C, strain gbp2, stronger effect = lower value 0.999 | locus YCL016C, strain dcc1, stronger effect = lower value 0.997 | locus YCL029C, strain bik1, stronger effect = lower value 0.984 | locus YCL061C, strain MRC1, stronger effect = lower value 1.01 | locus YCL069W, strain vba3, stronger effect = lower value 1 | locus YCR088W, strain abp1, stronger effect = lower value 1.01 | locus YDL005C, strain med2, stronger effect = lower value 1 | locus YDL035C, strain GPR1, stronger effect = lower value 0.984 | locus YDL040C, strain nat1, stronger effect = lower value 1 | locus YDL074C, strain BRE1, stronger effect = lower value 0.952 | locus YDL101C, strain DUN1, stronger effect = lower value 0.986 | locus YDL185W, strain tfp1, stronger effect = lower value 0.97 | locus YDL192W, strain arf1, stronger effect = lower value 0.97 | locus YDR001C, strain nth1, stronger effect = lower value 1.01 | locus YDR069C, strain doa4, stronger effect = lower value 1.01 | locus YDR101C, strain arx1, stronger effect = lower value 0.973 | locus YDR137W, strain rgp1, stronger effect = lower value 1 | locus YDR159W, strain sac3, stronger effect = lower value 1.01 | locus YDR162C, strain NBP2, stronger effect = lower value 0.977 | locus YDR195W, strain ref2 0.985 | locus YDR297W, strain sur2, stronger effect = lower value 1.01 | locus YDR318W, strain mcm21, stronger effect = lower value 0.984 | locus YDR334W, strain swr1, stronger effect = lower value 1.01 | locus YDR335W, strain msn5, stronger effect = lower value 0.996 | locus YDR388W, stronger effect = lower value 1 | locus YDR392W, strain spt3, stronger effect = lower value 1.02 | locus YDR502C, strain sam2, stronger effect = lower value 1.01 | locus YEL003W, strain gim4, stronger effect = lower value 1 | locus YEL037C, strain rad23, stronger effect = lower value 0.997 | locus YEL061C, strain CIN8 (second series), stronger effect = lower value 1.01 | locus YER015W, strain faa2, stronger effect = lower value 1.01 | locus YER016W, strain bim1, stronger effect = lower value 1 | locus YER110C, stronger effect = lower value 0.97 | locus YER111C, strain swi4, stronger effect = lower value 1.02 | locus YER155C, strain BEM2 (second series), stronger effect = lower value 1.02 | locus YER155C, strain BEM2, stronger effect = lower value 1.02 | locus YER167W, strain BCK2, stronger effect = lower value 0.988 | locus YFR010W, strain ubp6, stronger effect = lower value 1.01 | locus YGL078C, strain dbp3, stronger effect = lower value 0.983 | locus YGL086W, strain mad1, stronger effect = lower value 0.997 | locus YGL167C, strain pmr1, stronger effect = lower value 0.999 | locus YGL173C, strain kem1, stronger effect = lower value 1.01 | locus YGL227W, strain vid30, stronger effect = lower value 1 | locus YGL240W, strain doc1, stronger effect = lower value 1 | locus YGL248W, strain PDE1, stronger effect = lower value 0.975 | locus YGL253W, strain hxk2, stronger effect = lower value 1.02 | locus YGR078C, strain PAC10, stronger effect = lower value 1 | locus YGR135W, strain pre9, stronger effect = lower value 1.03 | locus YGR229C, strain SMI1, stronger effect = lower value 0.976 | locus YGR252W, strain gcn5, stronger effect = lower value 0.966 | locus YHR013C, strain ard1, stronger effect = lower value 1.01 | locus YHR027C, strain rpn1, stronger effect = lower value 1.01 | locus YHR030C, strain SLT2, stronger effect = lower value 0.987 and 0.952 | locus YHR079C, strain IRE1 (second series), stronger effect = lower value 0.99 | locus YHR079C, strain IRE1, stronger effect = lower value 0.974 | locus YHR094C, strain hxt1, stronger effect = lower value 0.979 | locus YHR129C, strain ARP1, stronger effect = lower value 0.993 | locus YHR142W, strain chs7, stronger effect = lower value 0.999 | locus YHR200W, strain rpn10, stronger effect = lower value 0.99 | locus YIL066C, strain RNR3, stronger effect = lower value 0.957 | locus YIL073C, strain SPO22, stronger effect = lower value 1.04 | locus YIL125W, strain kgd1, stronger effect = lower value 0.983 | locus YIR030C, strain dcg1, stronger effect = lower value 0.992 | locus YJL092W, strain hpr5, stronger effect = lower value 1.01 | locus YJL095W, strain BCK1 (second series), stronger effect = lower value 1.01 | locus YJL095W, strain BCK1, stronger effect = lower value 1.03 and 1 | locus YJL115W, strain asf1, stronger effect = lower value 1 | locus YJL129C, strain trk1, stronger effect = lower value 1.01 | locus YJL134W, strain LCB3, stronger effect = lower value 0.978 | locus YJL154C, strain vps35, stronger effect = lower value 1 | locus YJL164C, strain tpk1, stronger effect = lower value 1.01 | locus YJL166W, strain qcr8, stronger effect = lower value 0.999 | locus YJL168C, strain set2, stronger effect = lower value 0.997 | locus YJL187C, strain SWE1 (second series), stronger effect = lower value 0.999
